Among the data in PubChem BioAssay (EPA / NIEHS) are outcome and AC50 values, retold here.

Records with an inconclusive call do not appear. Active and inactive are the calls of the source. Rule for the calls: active = hit-call score of the fitted dose curve at least 0.9, where 1 is the maximum; inconclusive = response in the unintended direction; inactive = score below 0.9.

The assay in a line: TOX21_PR_BLA_Followup_Agonist_viability: Viability Assessment in the Tox21 HEK293 Progesterone Receptor (PR) Agonism Beta-lactamase Follow-Up Assay (AID 2283935).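 Note: signal loss means lower viability so actives are cytotoxic.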 The method, then: TOX21_PR_BLA_Followup is a secondary assay for specificity for the TOX21_PR_BLA_Agonist assay. To differentiate true PR agonists from cytotoxic substances, this follow up assay is multiplexed with a cell viability assay. The compounds were also tested for auto fluorescence that may interfere with the biological target readout resulting in potential false positives and/or negatives. To identify the compounds that stimulate PR signaling, a PR-UAS-bla GripTite cell line i.e. PR-UAS-bla HEK293T (Invitrogen, Carlsbad, CA, USA) containing a beta-lactamase reporter gene under the control of an UAS response element was used to screen Tox21 10K compound library. The cytotoxicity of the Tox21 compound library against the PR-bla cell line was tested in parallel by measuring the cell viability using CellTiter-Glo assay in the same wells. TOX21_PR_BLA_Followup_Agonist_viability is a component of the TOX21_PR_BLA_Followup_Agonist assay. This component measures cell viability using the CellTiter-Glo Luciferase-coupled ATP quantitation.TOX21_PR_BLA_Followup_Agonist_viability used a type of viability reporter where loss-of-signal activity can be used to understand changes in the cell viability. Furthermore, this assay endpoint can be referred to as a secondary readout, because this assay has produced multiple assay endpoints where this one serves a viability function. To generalize the intended target to other relatable targets, this assay endpoint is annotated to the cell cycle intended target family, where the subfamily is cytotoxicity.
Assay Protocol: PR-UAS-bla HEK293T cells were dispensed at 3,000 cells/5 uL of assay medium containing 2% charcoal stripped FBS per well into black wall/clear-bottom 1536-well plates using a Multidrop Combi (ThermoFisher Scientific, Waltham, MA) dispenser. After the assay plates were incubated at a 37C and 5% CO2 for 6 hr, 23 nL of compounds dissolved in DMSO, positive controls or DMSO only was transferred to the assay plate by a Pintool station (Kalypsys, San Diego, CA). The plates were incubated at 37C and 5% CO2 for 16 hr. Then 1 uL of LiveBLAzer B/G FRET substrate was added using a Flying Reagent Dispenser (FRD, Aurora Discovery, San Diego, CA), the plates were incubated at room temperature for 2 hours, and fluorescence intensity was measured by an Envision plate reader (PerkinElmer, Shelton, CT). For cell viability readout that measures cytotoxicity, 4 uL/well of CellTiter-Glo reagent was added into the assay plates using a FRD. After 30 min incubation at room temperature, the luminescence intensity in the plates was measured using a ViewLux (PerkinElmer) plate reader.
Take `C[C@]12CC[C@H]3[C@@H](CC[C@@]45O[C@@H]4C(O)=C(C#N)C[C@]35C)[C@@H]1CC[C@@H]2O`: the call was inactive.

As for `CCC1COC(Cn2cncn2)(c2ccc(Cl)cc2Cl)O1` (configuration not stated), the compound was classed as inactive.

Take `C[C@]12CC[C@H]3[C@@H](CCC4=CC(=O)CC[C@@H]43)[C@@H]1CC[C@@H]2OC(=O)CCC1CCCCC1`: the compound was called inactive.

`C=CC[C@]1(O)CC[C@H]2[C@@H]3CCC4=CC(=O)CCC4=C3C=C[C@@]21C`: the outcome was inactive.

Turning to `CCC(=O)O[C@@H]1C=C2CCC3C(CCC4(C)C3CC[C@@H]4OC(=O)CC)C2CC1` (some centres not stated), the compound was called inactive.

As for `CC(=O)O[C@H]1CC[C@@]2(C)C(=CC[C@@H]3[C@@H]2CC[C@]2(C)C(=O)CC[C@@H]32)C1`, the outcome was inactive.

With `O=C1CN=C(c2ccccc2)c2cc(Cl)ccc2N1CC1CC1`, the result was inactive.

Regarding `C[C@]12C=CC(=O)C=C1CC[C@@H]1[C@@H]2CC[C@@]2(C)[C@H]1CC[C@]2(C)O`, the compound was called inactive.

Consider `C[C@]12CC[C@H]3[C@@H](CCC4=CC(=O)CC[C@@H]43)[C@@H]1CC[C@@H]2OC(=O)CCc1ccccc1`, for which the compound was called inactive.

In the case of `CC1COC2(c3ccccc3Cl)c3cc(Cl)ccc3NC(=O)CN12` (configuration not stated), the outcome was inactive.

Consider `N#Cc1cc(I)c(O)c(I)c1`, for which the result was inactive.

As to `C[C@]12C/C(=C/O)C(=O)C[C@@H]1CC[C@@H]1[C@@H]2CC[C@@]2(C)[C@H]1CC[C@]2(C)O`, the compound was classed as inactive.

For the compound `C#C[C@]1(O)CC[C@H]2[C@@H]3CCC4=CC(=O)CCC4=C3C=C[C@@]21CC`, the result was inactive.

For the compound `C[C@]12Cc3cn[nH]c3C[C@@H]1CC[C@@H]1[C@@H]2CC[C@@]2(C)[C@H]1CC[C@]2(C)O`, the compound was called inactive.

Take `C[C@]12Cc3nonc3C[C@@H]1CC[C@@H]1[C@@H]2CC[C@@]2(C)[C@H]1CC[C@]2(C)O`: the AC50 is 35.1 µM (active).

For the compound `CCOC(=O)C1(c2ccccc2)CCN(CCC(C#N)(c2ccccc2)c2ccccc2)CC1`, the compound was classed as inactive.

As for `O=C(CBr)Nc1ccc(Cl)cc1C(=O)c1ccccc1F`, the result was inactive.

In the case of `C[C@]12CC[C@H]3[C@@H](CCC4=CC(=O)CC[C@@H]43)[C@@H]1CC[C@@H]2O`, the outcome was inactive.

On to `C[C@]12CC[C@H]3[C@@H](CCC4=CC(=O)CC[C@@H]43)[C@@H]1CC[C@@H]2OC(=O)CCc1ccco1`, for which the result was inactive.

In the case of `O=[N+]([O-])c1ccc2ccc3cccc4ccc1c2c34`, the compound was called inactive.

Consider `CC[C@H]1C[C@H]2[C@@H]3CCC4=CC(=O)CC[C@@H]4[C@H]3CC[C@]2(C)[C@H]1O`, for which the call was inactive.

Turning to `C[C@]12CCC(=O)C(O)=C1CC[C@@H]1[C@@H]2CC[C@]2(C)C(=O)CC[C@@H]12`, the compound was called inactive.

`COc1ccc2c(c1OC)CN1CCc3cc4c(cc3C1C2)OCO4` (configuration not stated): the outcome was inactive.

As to `C=C1C[C@@H]2[C@H](CC[C@]3(C)C(=O)CC[C@@H]23)[C@@]2(C)C=CC(=O)C=C12`, the compound was called inactive.

With `C[C@H]1CCC[C@H](O)CCCCCc2cc(O)cc(O)c2C(=O)O1`, the call was inactive.

For the compound `CCOP(=S)(OCC)Oc1cc(Cl)c(Br)cc1Cl`, the outcome was inactive.

On to `CC(C)(c1cc(Cl)c(O)c(Cl)c1)c1cc(Cl)c(O)c(Cl)c1`, for which the outcome was inactive.

Regarding `CC(=O)c1cc2c(cc1C)C(C)(C)C(C)CC2(C)C` (configuration not stated), the outcome was inactive.

In the case of `COP(=S)(NC(C)C)Oc1ccc(C)cc1[N+](=O)[O-]` (configuration not stated), the outcome was inactive.

Turning to `C[C@]1(O)CC[C@H]2[C@@H]3CCC4=CC(=O)CC[C@]4(C)[C@@]3(F)[C@@H](O)C[C@@]21C`, the outcome was inactive.

With `O=C1C(Cl)C(CCl)CN1c1cccc(C(F)(F)F)c1` (configuration not stated), the outcome was inactive.

As to `Nc1ccc(Cl)cc1C(=O)c1ccccc1F`, the result was inactive.

Broadly, the AC50 is the concentration at which the activity in the assay is half-maximal.
